# Values without a mark were called inactive. Records with an inconclusive call do not appear. Entries that show only a call come without a potency. Activity calls are given as the source filed them. Unless noted, calls come from the whole dose curve; as a rule, active = well fitted curve in the direction sought with a large enough effect in the repeat runs; inconclusive = weak or mixed curves; inactive = no such curve, though single readings can be large; an effect the other way counts as inactive or inconclusive.
# Assays:
# [1] = qHTS assay to identify small molecule antagonists of the estrogen related receptor (ERR) signaling pathway from Tox21 library - cell viability counter screen (AID 1224834); note: nearly all actives have a fitted effect of over 30% in size
# Method in brief: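 In this quantitative HTS format, ERR cells receive compounds in DMSO and are incubated for 17.5 h at 37 C. Live-cell protease activity is then detected with CellTiter-Fluor.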
# [2] = target: Luciferin 4-monooxygenase (Photinus pyralis) (UniProt P08659); test: qHTS assay to identify small molecule inhibitors of firefly luciferase (AID 1224835); note: nearly all actives have a fitted effect of over 25% in size; note: potency is the fitted concentration of half-maximal effect
# Chain of Luciferin 4-monooxygenase (Photinus pyralis) (P08659 whole entry, looked up): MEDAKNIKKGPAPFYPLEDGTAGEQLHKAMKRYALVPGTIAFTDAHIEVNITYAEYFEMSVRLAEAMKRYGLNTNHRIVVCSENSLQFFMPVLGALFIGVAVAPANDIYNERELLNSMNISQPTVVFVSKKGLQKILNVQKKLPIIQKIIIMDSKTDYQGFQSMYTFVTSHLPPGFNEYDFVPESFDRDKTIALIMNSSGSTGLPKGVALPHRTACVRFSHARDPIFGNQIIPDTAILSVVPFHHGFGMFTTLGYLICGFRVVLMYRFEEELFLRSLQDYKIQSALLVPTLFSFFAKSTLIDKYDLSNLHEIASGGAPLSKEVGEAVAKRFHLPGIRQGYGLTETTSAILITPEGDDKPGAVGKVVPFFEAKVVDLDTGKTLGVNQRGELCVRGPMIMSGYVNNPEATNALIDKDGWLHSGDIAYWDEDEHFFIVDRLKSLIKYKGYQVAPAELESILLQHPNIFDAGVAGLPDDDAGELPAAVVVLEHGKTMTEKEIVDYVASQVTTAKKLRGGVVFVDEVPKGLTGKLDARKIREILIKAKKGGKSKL
# Method in brief: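 Inhibition of purified Photinus luciferase is measured by luminescence. Substrate levels (D-luciferin, ATP) sit at their KM values. Each compound is tested in a concentration series.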
# [3] = qHTS assay to identify small molecule agonists of the constitutive androstane receptor (CAR) signaling pathway - cell viability counter screen (AID 1224836); note: nearly all actives have a fitted effect of over 45% in size
# Method in brief: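 Fluorescence from CellTiter-Fluor indicates live cells after 23 h exposure. The human hepatoma line expresses hCAR and a CYP2B6-2.2kb reporter. Incubation medium contains 0.75 uM PK11195 (final).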
# [4] = qHTS assay to identify small molecule antagonists of the constitutive androstane receptor (CAR) signaling pathway - cell viability counter screen (AID 1224837); note: nearly all actives have a fitted effect of over 45% in size
# Method in brief: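 In quantitative HTS format, compounds at 15 concentrations were applied to HepG2 cells double-transfected with hCAR and CYP2B6-2.2kb under 50 nM CITCO stimulation; live-cell protease activity was read after 23 hr via CellTiter-Fluor.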
# [5] = target: Nuclear receptor subfamily 1 group I member 3 (Homo sapiens) (UniProt Q14994); test: qHTS assay to identify small molecule antagonists of the constitutive androstane receptor (CAR) signaling pathway (AID 1224838); note: nearly all actives have a fitted effect of over 40% in size
# Chain of Nuclear receptor subfamily 1 group I member 3 (Homo sapiens) (Q14994 whole entry, looked up): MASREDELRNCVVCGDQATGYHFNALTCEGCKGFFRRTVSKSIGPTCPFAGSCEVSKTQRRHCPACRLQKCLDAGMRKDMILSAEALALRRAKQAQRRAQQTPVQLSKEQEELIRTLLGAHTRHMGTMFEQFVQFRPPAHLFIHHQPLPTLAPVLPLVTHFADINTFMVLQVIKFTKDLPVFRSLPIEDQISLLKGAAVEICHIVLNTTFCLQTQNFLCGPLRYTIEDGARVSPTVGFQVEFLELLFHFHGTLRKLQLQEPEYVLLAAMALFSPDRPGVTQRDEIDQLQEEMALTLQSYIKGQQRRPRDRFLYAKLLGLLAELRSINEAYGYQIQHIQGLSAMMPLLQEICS
# Method in brief: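 CITCO-stimulated (50 nM final) HepG2 cells stably transfected with hCAR and CYP2B6-2.2kb luciferase were exposed to compounds at 15 concentrations for 24 h at 37 C/5% CO2. A luciferase reagent was added and luminescence recorded after 30 min.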
# [6] = target: Nuclear receptor subfamily 1 group I member 3 (Homo sapiens) (UniProt Q14994); test: qHTS assay to identify small molecule agonists of the constitutive androstane receptor (CAR) signaling pathway (AID 1224839); note: nearly all actives have a fitted effect of over 15% in size; note: potency is the fitted concentration of half-maximal effect;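 for activation: HepG2 cells stably carrying human CAR and a CYP2B6 luciferase reporter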
# Method in brief: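 Stable hCAR/CYP2B6-2.2kb HepG2 line in DMEM with 10% FBS; compounds (15 concentrations) and 0.75 uM PK11195 final, 24 h at 37 C/5% CO2, then ONE-Glo luminescence after 30 min.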
# [7] = target: Thyrotropin receptor (Homo sapiens) (UniProt P16473); test: qHTS assay to identify small molecule agonists of the thyroid stimulating hormone receptor (TSHR) signaling pathway (AID 1224843; calls by dose curve; note: nearly all actives have a fitted effect of over 45% in size)
# Chain of Thyrotropin receptor (Homo sapiens) (P16473 whole entry, looked up): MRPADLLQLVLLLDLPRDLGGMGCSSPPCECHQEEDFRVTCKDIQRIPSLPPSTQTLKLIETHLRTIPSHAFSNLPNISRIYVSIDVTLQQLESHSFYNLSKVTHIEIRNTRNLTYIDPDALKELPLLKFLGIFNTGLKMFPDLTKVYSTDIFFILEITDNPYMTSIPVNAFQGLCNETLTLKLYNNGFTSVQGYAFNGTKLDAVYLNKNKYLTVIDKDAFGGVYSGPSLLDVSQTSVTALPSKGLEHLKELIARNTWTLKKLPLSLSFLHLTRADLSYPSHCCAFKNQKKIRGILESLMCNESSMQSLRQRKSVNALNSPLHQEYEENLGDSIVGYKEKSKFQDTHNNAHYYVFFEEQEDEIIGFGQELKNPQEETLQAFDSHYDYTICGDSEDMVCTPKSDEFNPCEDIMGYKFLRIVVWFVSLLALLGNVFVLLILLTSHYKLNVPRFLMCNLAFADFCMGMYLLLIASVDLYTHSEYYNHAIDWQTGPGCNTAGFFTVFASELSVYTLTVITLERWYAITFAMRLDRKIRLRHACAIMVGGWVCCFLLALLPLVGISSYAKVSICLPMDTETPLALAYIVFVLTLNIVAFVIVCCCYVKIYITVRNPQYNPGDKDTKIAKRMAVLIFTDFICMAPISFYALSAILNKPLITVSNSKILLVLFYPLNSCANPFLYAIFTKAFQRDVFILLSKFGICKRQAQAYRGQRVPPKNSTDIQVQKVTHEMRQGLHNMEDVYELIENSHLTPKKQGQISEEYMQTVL
# Method in brief: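 A cell-based cAMP HTRF format was run in TSHR-transfected HEK293 cells, 800 per well. Treatment: 30 min, room temperature. Detection: 1 h with labelled cAMP and anti-cAMP cryptate. Concentration-response over 15 points, three replicates.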
# [8] = qHTS assay to identify small molecule agonists of the hypoxia (HIF-1) signaling pathway - cell viability counter screen (AID 1224844; calls by dose curve; note: nearly all actives have a fitted effect of over 50% in size)
# Method in brief: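 Same wells as the HIF-1 reporter screen; ME-180 cells carrying HRE-bla, 17 hr treatment at 37C; CellTiter-Glo luminescence read after 30 min at room temperature.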
# [9] = qHTS assay to identify small molecule agonists of H2AX (AID 1224845; active = well fitted activation curve with a large enough effect in the signal ratio in the repeat runs, not every such curve was filed as active; the % refers to the signal ratio)
# Method in brief: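 Phospho-H2AX Ser139 measured by HTRF (ex 320 nm; em 665 and 620 nm) after 24 hr antibody incubation. Compounds, 15 concentrations, 0.76% DMSO, were applied to CHO-K1 cells for 3hr at 37C before lysis.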
# [10] = qHTS assay to identify small molecule agonists of H2AX - cell viability counter screen (AID 1224847; calls by dose curve; note: top concentration of the series differs between compounds; nearly all actives have a fitted effect of over 30% in size)
# Method in brief: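 Viability of CHO-K1 (wild type) cells after 3 hr compound exposure was measured by CellTiter-Glo luminescence.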
# [11] = qHTS RealTime-Glo MT Cell Viability Assay in HepG2 cells - 24 hour (AID 1224867); note: nearly all actives have a fitted effect of over 50% in size
# Method in brief: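 Cell number in HepG2 cultures estimated from NanoLuc luminescence generated by metabolic reduction of a prosubstrate by living cells. The homogeneous, nonlytic format allowed repeated reads at 0, 8, 16, 24, 32 and 40 h of compound exposure.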
# [12] = qHTS RealTime-Glo MT Cell Viability Assay in HEK293 cells - 32 hour (AID 1224868); note: top concentration of the series differs between compounds; nearly all actives have a fitted effect of over 50% in size
# Method in brief: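 Homogeneous bioluminescent viability format in HEK293 cells (600 cells/well). Following 5 h at 37 C/5% CO2, 23 nL compound was pintooled; the signal was measured repeatedly during 40 h incubation.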
# [13] = A CellTox Green Cytotoxicity Assay to monitor cytotoxicity in HEK293 cells - 0 hour (AID 1224869); note: nearly all actives have a fitted effect of over 50% in size
# Method in brief: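 Homogeneous no-lysis format: HEK293 cell suspension mixed with CellTox Green reagent, seeded, incubated 5 h at 37 C/5% CO2, then dosed by pintool with compound in DMSO.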
# [14] = qHTS assay to identify small molecule antagonists of the estrogen related receptor signaling pathway with the pleiotropic PPARgamma coactivator (PGC) from Tox21 10K library - cell viability counter screen (AID 1224840; active = well fitted cell-killing curve with a large enough effect in the repeat runs, not every such curve was filed as active; note: nearly all actives have a fitted effect of over 40% in size)
# Method in brief: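 Viability counter screen, PGC/ERR cells: 17.5 h compound exposure at 37 C, CellTiter-Fluor fluorescence endpoint.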
# [15] = qHTS RealTime-Glo MT Cell Viability Assay in HepG2 cells - 40 hour (AID 1224870); note: nearly all actives have a fitted effect of over 50% in size
# Method in brief: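 Real-time viability: cells seeded at 600 per well together with NanoLuc and cell-permeant prosubstrate, compounds added after 5 h incubation. Luminescence tracked at 0, 8, 16, 24, 32 and 40 h of exposure.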
# [16] = qHTS assay to identify small molecule agonists of the hypoxia (HIF-1) signaling pathway (AID 1224846; active = well fitted activation curve with a large enough effect in the signal ratio in the repeat runs, not every such curve was filed as active; the % refers to the signal ratio)
# Method in brief: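 In ME-180 cells bearing an HRE-bla construct, 17 h treatment with DMSO-dissolved compounds at 37C was followed by CCF4-AM loading to quantify reporter induction.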
# [17] = qHTS assay to identify small molecule antagonists of the estrogen related receptor signaling pathway with the pleiotropic PPARgamma coactivator (PGC) from Tox21 10K library (AID 1224841; call rule not given here)
# Method in brief: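 In the PGC/ERR line, DMSO solutions of test chemicals are pin-delivered to 2,000 cells/well six hours after dispensing. Following eighteen hours' incubation, One-Glo reagent is added and luminescence recorded.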
# [18] = qHTS assay to identify small molecule agonists of the estrogen related receptor signaling pathway with the pleiotropic PPARgamma coactivator (PGC) from Tox21 10K library (AID 1224842); note: nearly all actives have a fitted effect of over 15% in size; note: potency is the fitted concentration of half-maximal effect
# Method in brief: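 Luminescence from One-Glo (30 min, room temperature) measured after PGC/ERR cells had 18 h at 37 C with pinned compound (23 nL in DMSO). Cells had been seeded at 2,000 per well and pre-incubated 6 h.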
# [19] = qHTS assay to identify small molecule antagonists of the estrogen related receptor (ERR) signaling pathway from Tox21 library (AID 1224848); note: nearly all actives have a fitted effect of over 50% in size
# Method in brief: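 ERR cell line, 2,000 cells/well. 6 h settle, then compound (DMSO) added; 18 h at 37 C; ONE-Glo luminescence after 30 min RT.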
# [20] = qHTS assay to identify small molecule agonists of the estrogen related receptor (ERR) signaling pathway from Tox21 library (AID 1224849; calls by dose curve; note: nearly all actives have a fitted effect of over 15% in size); conditions: ERR reporter cell line, ONE-Glo luciferase, 18 h; at 92.4 µM (top of the series) unless noted
# Method in brief: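 Reporter cells (ERR, NTP source) treated with Tox21 10K compounds 18 h, 37 C. Readout: ONE-Glo luminescence, 30 min RT.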
SMILES,Potency [1],Potency [2],outcome [3],outcome [4],Potency [5],Potency [6],outcome [7],Potency [8],outcome [9],Potency [10],outcome [11],Potency [12],Potency [13],outcome [14],Potency [15],outcome [16],Potency [17],Potency [18],Potency [19],"activity change, positive = activation [20]"
CN(C)CCOC(c1ccc(Cl)cc1)c1ccccn1 (configuration not stated),inactive,inactive,inactive,inactive,inactive,inactive,inactive,inactive,inactive,inactive,inactive,inactive,inactive,–,–,–,–,–,–,–
COC(=O)CCCC(=O)O,inactive,inactive,inactive,inactive,inactive,inactive,inactive,–,inactive,–,–,inactive,inactive,inactive,inactive,–,–,–,–,–
CC(C)[N+](C)(C)CC(O)COc1cccc2ccccc12 (configuration not stated),inactive,inactive,inactive,inactive,inactive,inactive,inactive,inactive,inactive,inactive,inactive,inactive,inactive,–,–,inactive,–,–,–,–
CC(C)(O)Cc1ccccc1,inactive,inactive,inactive,inactive,–,inactive,inactive,inactive,inactive,inactive,inactive,–,inactive,inactive,inactive,inactive,inactive,inactive,inactive,-2.35%
c1ccc(SCCSc2ccccc2)cc1,inactive,7.9 µM (active),inactive,inactive,inactive,17.1 µM (active),–,inactive,inactive,–,–,inactive,inactive,–,inactive,inactive,inactive,5.4 µM (active),inactive,69.4% (active)
CC(C)N1C(=O)c2ccccc2C1=O,inactive,inactive,inactive,inactive,inactive,inactive,inactive,inactive,inactive,inactive,–,inactive,inactive,–,inactive,inactive,–,–,–,–
[O-][N+](=Nc1ccccc1)c1ccccc1,inactive,11.3 µM (active),inactive,inactive,inactive,30.6 µM (active),–,–,inactive,–,inactive,inactive,inactive,inactive,inactive,inactive,–,–,–,–
CCO[Si](CCCN=C=O)(OCC)OCC,inactive,inactive,inactive,inactive,–,inactive,inactive,inactive,inactive,–,inactive,inactive,inactive,inactive,inactive,inactive,inactive,inactive,inactive,-6.45%
O=c1[nH]c(=O)n([C@H]2O[C@H](CO)[C@@H](O)[C@@H]2O)cc1/C=C\Br,inactive,inactive,inactive,inactive,inactive,inactive,–,inactive,inactive,inactive,inactive,inactive,inactive,–,inactive,inactive,–,–,–,–

# Reference: PubChem BioAssay (Tox21)
